Experiment [1] can be described thus: ACEA_AR_agonist_AUC_viability: ACEA Biosciences xCELLigence Real-Time Cell Analysis on Androgen Receptor Agonism for Viability (AID 2283775).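 On AC50: viability read 80 hours after compound addition.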 The method in brief:
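Viability endpoint from xCELLigence impedance in 22Rv1 prostate cells at 80 h. Eight-point series, 100 uM maximum final.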

The nature of experiment [2]: ACEA_AR_antagonist_AUC_viability: ACEA Biosciences xCELLigence Real-Time Cell Analysis on Androgen Receptor Antagonism for Viability (AID 2283776).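 Further: 22Rv1 human prostate cancer cells growing on impedance electrode plates; area under impedance growth curve at 80 h after dosing as viability; hits lower the growth signal relative to DMSO meaning cytotoxicity.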 A digest of the protocol:
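22Rv1 prostate cells, continuous dosing up to 100 uM final (0.5% DMSO max), duplicate plates. Growth measured by impedance; AUC at 80 h, loss of signal vs DMSO.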

Experiment [3] can be described thus: ACEA_ER_AUC_viability: ACEA Biosciences xCELLigence Real-Time Cell Analysis on Estrogen Receptor Agonism for Viability (AID 2283782).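 Further: hit means loss of impedance signal meaning reduced cell growth or viability.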 A digest of the protocol:
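Read-out: real-time electrical impedance (RT-CES) area under curve, loss of signal taken as reduced viability, normalized to DMSO baseline. T-47D cells, charcoal-stripped serum medium, compounds up to 100 uM final, continuous exposure, 80 h.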

Experiment [4] has as its system zebrafish Estrogen Receptor (ESR2B), gene 317733. In words: ATG_zfER2b_XSP1: Attagene TRANS-FACTORIAL Multi-Species (XSP1) HepG2 Assay for zebrafish Estrogen Receptor (ESR2B) (AID 2283773). A digest of the protocol:
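Multiplexed TRANS format in transfected HepG2 liver cells, chimeric NR-Gal4 from zebrafish ESR2B. 24 h dosing; medium contains 3 nM 6-alpha-fluorotestosterone. mRNA induction by RT-PCR/CE, positive direction vs DMSO.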

Experiment [5] has as its system frog Estrogen Receptor (ESR2), gene 100174814. As to the kind of experiment: ATG_frER2_XSP1: Attagene TRANS-FACTORIAL Multi-Species (XSP1) HepG2 Assay for frog Estrogen Receptor (ESR2) (AID 2283774). The method in brief: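 HepG2, transient MRTU transfection (GAL4-UAS reporters, exogenous NR-Gal4 chimeras); 24 h compound exposure; 3 nM 6α-fluorotestosterone co-added; total RNA → RT-PCR → 6-FAM primer extension → HpaI → CE. Positive direction vs DMSO.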

The test system of experiment [6] is frog Estrogen Receptor (ESR1), gene 398734. As to the kind of experiment: ATG_frER1_XSP1: Attagene TRANS-FACTORIAL Multi-Species (XSP1) HepG2 Assay for frog Estrogen Receptor (ESR1) (AID 2283777). A digest of the protocol: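 Transient MRTU transfection, HepG2 (human liver); 24 h dosing, 3 nM 6α-fluorotestosterone co-added; RNA → RT-PCR → 6-FAM labeling → CE; upward activity vs DMSO.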

Experiment [7] deals with zebrafish Estrogen Receptor (ESR2A), gene 317734. In words: ATG_zfER2a_XSP1: Attagene TRANS-FACTORIAL Multi-Species (XSP1) HepG2 Assay for zebrafish Estrogen Receptor (ESR2A) (AID 2283778). The method in brief: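 Transient transfection of HepG2 (human liver) with MRTU constructs; chemical dosing for 24 h; medium contained 3 nM 6-alpha-fluorotestosterone to partly stimulate AR. RT-PCR/CE fluorescence of reporter transcripts; positive direction vs DMSO.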

For experiment [8], the target named is chicken Estrogen Receptor (ESR1), ESR1 (gene 396099) (UniProt P06212). In words: ATG_chERa_XSP1: Attagene TRANS-FACTORIAL Multi-Species (XSP1) HepG2 Assay for chicken Estrogen Receptor (ESR1) (AID 2283779). The method in brief: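 Read-out: fluorescent reporter mRNA fragments resolved by capillary electrophoresis after RT-PCR and HpaI digestion. Transfected HepG2 cells carried chimeric NR-Gal4 constructs, were dosed 24 h with 3 nM 6-alpha-fluorotestosterone added, and activity was fitted upward relative to DMSO.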
Chain of chicken Estrogen Receptor (ESR1), ESR1 (gene 396099) (P06212 whole entry, looked up, the tested form may be a part): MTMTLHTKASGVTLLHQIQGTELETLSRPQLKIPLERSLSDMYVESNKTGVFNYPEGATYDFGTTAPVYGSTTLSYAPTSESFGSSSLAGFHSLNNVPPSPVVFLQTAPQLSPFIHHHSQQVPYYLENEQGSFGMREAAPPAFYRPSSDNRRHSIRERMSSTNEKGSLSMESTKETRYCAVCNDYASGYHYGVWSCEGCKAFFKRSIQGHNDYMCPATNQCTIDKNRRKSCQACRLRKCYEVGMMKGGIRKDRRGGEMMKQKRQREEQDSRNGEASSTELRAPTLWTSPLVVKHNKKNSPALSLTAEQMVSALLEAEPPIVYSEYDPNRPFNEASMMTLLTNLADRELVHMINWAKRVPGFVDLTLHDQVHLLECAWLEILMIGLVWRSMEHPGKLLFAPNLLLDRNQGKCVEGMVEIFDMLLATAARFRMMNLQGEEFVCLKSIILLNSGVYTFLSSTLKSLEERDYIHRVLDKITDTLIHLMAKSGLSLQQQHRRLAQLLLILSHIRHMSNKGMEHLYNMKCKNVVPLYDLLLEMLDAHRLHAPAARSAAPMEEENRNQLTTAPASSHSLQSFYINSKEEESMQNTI

The target in experiment [9] is Estrogen receptor (Homo sapiens) (UniProt P03372). As to the kind of experiment: ATG_hERa_XSP1: Attagene TRANS-FACTORIAL Multi-Species (XSP1) HepG2 Assay for human Estrogen Receptor (ESR1) (AID 2283780). The method in brief:
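Reporter transcripts from multiplexed GAL4-UAS units driven by NR-Gal4 chimeras in transiently transfected HepG2 were measured by RT-PCR with capillary electrophoresis 24 h post-dose, with 3 nM 6-alpha-fluorotestosterone present; gain-of-signal relative to DMSO.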

The subject of experiment [10] is turtle Estrogen Receptor (ESR1), gene 101933533. As to the kind of experiment: ATG_trERa_XSP1: Attagene TRANS-FACTORIAL Multi-Species (XSP1) HepG2 Assay for turtle Estrogen Receptor (ESR1) (AID 2283781). The method in brief:
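Transfect HepG2 with reporter units → dose chemical 24 h (medium has 3 nM 6-alpha-fluorotestosterone) → isolate RNA, RT-PCR → FAM primer extension, HpaI digest → capillary electrophoresis; gain of signal vs DMSO.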

“And” between values parts separate entries of the source, which are not always exact repeats. Equal entries are not always repeated. Results filed as inconclusive are left out. Some compounds were tested as several samples or in several runs, with calls that do not always agree. The source made the active and inactive calls. How the source made its calls: active means hit-call score of the fitted dose curve at least 0.9, where 1 is the maximum; inconclusive means response in the unintended direction; inactive means score below 0.9.

Chain of Estrogen receptor (Homo sapiens) (P03372 whole entry, looked up, the tested form may be a part): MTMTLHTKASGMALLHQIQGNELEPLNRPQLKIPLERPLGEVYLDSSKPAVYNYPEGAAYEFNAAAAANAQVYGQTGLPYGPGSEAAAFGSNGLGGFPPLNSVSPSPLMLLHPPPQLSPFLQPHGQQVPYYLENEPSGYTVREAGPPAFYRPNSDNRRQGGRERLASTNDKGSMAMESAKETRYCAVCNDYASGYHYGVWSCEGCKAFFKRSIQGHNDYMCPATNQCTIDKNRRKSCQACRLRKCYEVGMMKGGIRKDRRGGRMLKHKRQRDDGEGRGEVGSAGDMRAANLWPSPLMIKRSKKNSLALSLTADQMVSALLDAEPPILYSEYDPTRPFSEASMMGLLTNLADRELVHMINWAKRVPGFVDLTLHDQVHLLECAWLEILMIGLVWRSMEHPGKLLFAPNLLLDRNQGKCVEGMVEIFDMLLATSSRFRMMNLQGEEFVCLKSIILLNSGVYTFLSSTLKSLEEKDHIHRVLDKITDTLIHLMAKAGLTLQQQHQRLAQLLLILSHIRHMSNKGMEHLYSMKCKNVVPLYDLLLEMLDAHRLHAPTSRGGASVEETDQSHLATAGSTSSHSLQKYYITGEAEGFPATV

In general, AC50 refers to the concentration giving half of the maximal activity seen. Regarding `CC(C)(C)c1ccc(O)c(C(C)(C)C)c1`, the half-maximal activity concentration (AC50) in experiment [1] was 17.4 µM (active); in experiment [2], 21 µM (active); in experiment [3] it was 17.3 µM (active).
As for `c1ccc2c(c1)ccc1ccccc12`, the AC50 in experiment [1] and in [2] was 50 µM (active) each time. For the same compound, the compound was called inactive in experiment [3].
In the case of `COc1ccc([N+](=O)[O-])cc1N`, the compound was called inactive in experiment [1].
In the case of `COC(=O)CCCCC(=O)OC`, the outcome in experiment [1] and in experiment [2] was inactive.
Turning to `O=C(O)c1ccccc1C(c1ccc(O)cc1)c1ccc(O)cc1`, the result in [1], in [2] and in [3] was inactive.
As for `CCCCCCCC(=O)O`, the result in experiment [1] was inactive.
Consider `CC(=O)CC(C)(C)O`, for which the compound was classed as inactive in [1].
With `COCC(C)OCC(C)O` (configuration not stated), in experiment [1], the compound was classed as inactive.
Still for that read-out and setting: the same measure for `CCCCC(CC)COC(=O)CCCCC(=O)OCc1ccccc1` (configuration not stated): “inactive”.
As to `CN1CCN(c2ccccc2/C=C2\SCCN(c3ccc(Cl)c(Cl)c3)C2=O)CC1`, the concentration at half-maximal activity (AC50) in [1] is 66.3 µM (active); in [2] it was 66.9 µM (active); in [3], 50 µM (active).
For the compound `CCOC(=O)CC(O)(CC(=O)OCC)C(=O)OCC`, the result in experiment [1] was inactive.
Take `CCCCC(CC)COC(=O)CCCCC(=O)OCC(CC)CCCC` (configuration not stated): the result in experiment [1] and in experiment [2] was inactive.
As for `CCC(=C(c1ccc(O)cc1)c1ccc(OCCN(C)C)cc1)c1ccccc1`, the AC50 in experiment [1] was 6.23 µM (active); in experiment [2], 5.79 µM (active); in experiment [3] it was 5.17 µM (active) and 6.37 µM (active) and 12.9 µM (active).
`CCCCCCCCCCCCN1CCCC1=O`: in [1], the AC50 is 50 µM (active).
`O=C(/C=C/c1ccc(O)cc1)CC(=O)/C=C/c1ccc(O)cc1`: the AC50 is 62.8 µM (active) in [1] and 28.4 µM (active) in experiment [2]. For the same compound, the outcome in experiment [3] was inactive.
`CC#C[C@]1(O)CC[C@H]2[C@@H]3CCC4=CC(=O)CCC4=C3[C@@H](c3ccc(N(C)C)cc3)C[C@@]21C`: the half-maximal activity concentration (AC50) is 28.1 µM (active) in experiment [1]; 25.2 µM (active) in experiment [2]; 90.5 µM (active) and 83.7 µM (active) and 82.6 µM (active) in [3].
For `CCC(C)(C)C1CCC(O)CC1` (configuration not stated), the AC50 in experiment [4], in [9] and in [10] was 10 µM (active) each time. For the same compound, the outcome in experiment [5], in experiment [1], in experiment [2], in [6], in [7] and in [8] was inactive. Moreover, the compound was classed as inactive in experiment [3].
On to `CC(C)CCCCCCOC(=O)CCCCC(=O)OCCCCCCC(C)C`, for which, in experiment [1], the result was inactive.
With `O=C1OC2(c3ccccc31)c1cc(Br)c(O)c(Br)c1Oc1c2cc(Br)c(O)c1Br`, the compound was called inactive in experiment [1] and in [3].
For the compound `O=C(OCCOCCOC(=O)c1ccccc1)c1ccccc1`, the result in experiment [1] was inactive.
Turning to `CCCCCCCCOC(=O)CCCCCCCCC(=O)OCCCCCCCC`, the result in experiment [1] and in [2] was inactive.
Consider `CCCCOCCO`, for which the call in experiment [1] was inactive.
For `CC[C@H](c1ccc(O)cc1)[C@@H](CC)c1ccc(O)cc1`, the half-maximal activity concentration (AC50) in [4] was 6.57e-05 µM (active); in experiment [5], 0.000101 µM (active); in experiment [1], 10.7 µM (active); in experiment [6] it was 0.0764 nM (active); in experiment [7], 0.0552 nM (active); in [8] it was 0.0207 nM (active). Besides, the figures for the AC50 in experiment [9], in [10] and in experiment [3] were 3.92e-05 µM (active), 2.26e-05 µM (active) and 83.3 µM (active), respectively. Also, the call in [3] was inactive.
Take `CCCCCCCCCCCCCCCS(=O)(=O)Oc1ccccc1`: in experiment [1], the compound was classed as inactive.
For the compound `CCCCCCCCC(=O)O`, the compound was classed as inactive in experiment [1] and in experiment [2].
As to `Cc1oc(-c2ccccc2)nc1CCOc1ccc(C[C@H](Nc2ccccc2C(=O)c2ccccc2)C(=O)O)cc1`, the AC50 in [1] is 14 µM (active); in experiment [3], 78.5 µM (active). Also, the result in [6], in [8] and in [10] was inactive.
